# Compound activity deposited in PubChem by several laboratories.
# SENP8 block-1 = SENP8 protease inhibitors, primary screen, biochemical, luminescence | purified SENP8, Z-RLRGG-aminoluciferin cleavage | inhibition, % at 10 µM | 1.2% of 330,000 active; in the data active means inhibition above about 50%
# SENP6 block = SENP6 protease inhibitors, primary screen, biochemical, luminescence, uHTS | Sentrin-specific protease 6 (Homo sapiens), Q9GZR1 | Recombinant SENP6 catalytic domain, aminoluciferin luminescence | inhibition, % at 10 µM | 1.8% of 330,000 active;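 active means inhibition above about 50% at the single tested dose, limit read from the data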;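 further: plate controls were DMSO wells with enzyme for no effect and DMSO wells lacking enzyme for full effect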
# Target sequence (Q9GZR1 628-1112 limits assumed): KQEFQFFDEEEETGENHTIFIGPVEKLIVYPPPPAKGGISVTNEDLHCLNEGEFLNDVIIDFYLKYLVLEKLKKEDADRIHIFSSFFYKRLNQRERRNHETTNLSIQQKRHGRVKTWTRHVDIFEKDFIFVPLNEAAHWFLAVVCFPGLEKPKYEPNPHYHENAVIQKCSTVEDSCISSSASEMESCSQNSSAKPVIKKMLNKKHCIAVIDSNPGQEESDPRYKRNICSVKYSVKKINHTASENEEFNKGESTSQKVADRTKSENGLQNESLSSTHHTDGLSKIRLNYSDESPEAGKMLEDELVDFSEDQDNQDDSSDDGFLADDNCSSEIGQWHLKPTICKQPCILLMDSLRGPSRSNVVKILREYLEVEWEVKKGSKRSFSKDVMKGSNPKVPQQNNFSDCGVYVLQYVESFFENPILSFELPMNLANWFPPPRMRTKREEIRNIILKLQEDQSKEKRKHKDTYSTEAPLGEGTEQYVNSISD
# SENP8 block-2 = human SENP8 protease inhibitors, primary screen, biochemical, fluorescence, Nedd8 protein substrate, uHTS | Sentrin-specific protease 8 (Homo sapiens), Q96LD8 | inhibition, % at 20 µM | recombinant SENP8 | 0.64% of 360,000 active; in the data active means inhibition mostly above about 40%, no sharp cut-off; inactive means mostly below about 27%
# Platelet DG rel = inhibitors of platelet dense granule secretion, primary screen, cell-based, MLPCN, human platelets; human platelet-rich plasma, SFLLRN dense granule ATP release, luminescence; inhibition, %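 (compounds screened at 7.5 µM in platelet-rich plasma)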; 0.22% of 300,000 active; AID 1663, 2009;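 active means mean replicate score, as percent of positive control, at or above 50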
# SENP7 block = SENP7 protease inhibitors, primary screen, biochemical, luminescence, uHTS; Sentrin-specific protease 7 (Homo sapiens), Q9BQF6; recombinant SENP7, Z-RLRGG-aminoluciferin luminescence, 40 min; inhibition, % at 5 µM; 1.5% of 330,000 active; AID 434973, 2010;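 active means inhibition above about 50% at the single test dose, limit read from the data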;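 further: plate controls were DMSO with enzyme for no effect and no enzyme buffer wells for full effect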
# * hit, by the source's call; nt = no result given; ! = not confirmed by another sample. This is a sample that favours compounds with a hit; in the whole collection about 2.4% have one here.
SMILES,SENP8 block-1,SENP6 block,SENP8 block-2,Platelet DG rel,SENP7 block
COC(=O)c1c[nH]c2c1-c1cc(C(=O)OCc3ccccc3)n(S(=O)(=O)c3ccc(C)cc3)c1C(=O)C2=O,nt,nt,105*,nt,nt
CN(C(=O)CC1C(=O)NCCN1Cc1cccc(C(F)(F)F)c1)C1CCOCC1 (stereo not given),-3,-2,-163,0,-10
O=C1Nc2ccccc2/C1=N\N=C\c1ccc(O)c(O)c1,-14,-11,57*,2,-13
CCOC(=O)[C@@H]1[C@H]2COc3cc(OC)ccc3[C@@H]2N2C(=O)N(c3ccccc3)C(=O)[C@]12C,1,-2,6,nt,0
O=C(Oc1ccc(Cl)cc1)c1ccc(COC(=O)c2cnccn2)cc1,-3,18,15,63*,9
COc1ccccc1C(=O)NCc1ccc(-c2nc3ccccc3s2)cc1,-17,-22,11,-4,-1
COC(=O)C1=C(C(=O)OC)SC(=C2C(=S)C(C)(C)N(C(=O)CC(C)C)c3ccccc32)S1,5,-8,59*,9,17
O=C(Nc1ccc(Cl)c(Cl)c1)C1=Cc2ccccc2OC1,-11,3,-66,8,-14
Cc1ccc(C)c(N2CCN(C(=O)c3ccc(N4CCOCC4)c([N+](=O)[O-])c3)CC2)c1,2,-5,15,-12,9
CCOC(=O)CN1N=C(/C=C/c2ccc(C)cc2)CCC1=O,-5,0,16,-45,-1
Cc1ccc(SCc2nc(-c3ccccn3)no2)cc1,-10,16,11,-11,18
O=C(NCc1ccc(F)cc1F)Nc1cnccc1C(F)(F)F,10,0,23,-3,1
CC(C)OC(=O)c1ccc(COC(=O)c2cnccn2)cc1,42,59*,4,-1,69*
CC(Nc1cc(N2CCNCC2)ccc1[N+](=O)[O-])c1ccccc1 (stereo not given),-6,-3,35,-5,-4
COc1ccccc1/C=N/Nc1nncc2ccccc12,20,43,1,28,37
CCCCN(CC)C(=O)c1oc2ccc(S(=O)(=O)N3CCCC3)cc2c1C,-5,3,9,-3,-1
O=C1C=C(N2CCN(c3ccccn3)CC2)C(=O)c2c(O)ccc(O)c21,nt,nt,76*,nt,nt
CN1CCN(c2ccc(CNS(=O)(=O)Cc3cccc(C(F)(F)F)c3)cc2)CC1,-2,-12,20,3,1
Cc1ccc(S(=O)(=O)NC2=C(N3CCN(c4ccccc4F)CC3)C(=O)c3ccccc3C2=O)cc1,0,26,46*!,4,27
CC1=NN(c2ccccc2)C(=O)C1=C(C)C,0,-4,41*,-4,5
CN(C)S(=O)(=O)c1cccc(NC(=O)CCCc2nc3ccccc3c(=O)[nH]2)c1,-2,-22,6,28,-12
CN(/N=C/c1ccc2c(c1)OCO2)c1ccccc1,64*,63*,19,1,57*
COc1ccc(Cl)cc1C(=O)Nc1nc(C)cc(C)n1,-14,7,2,3,-9
CCCCOc1ccc(C(=O)Nc2cccc(-n3cnnn3)c2)cc1OC,-2,5,13,-4,4
Cc1ccc(C(=O)Nc2ccc3nc(C)sc3c2)o1,nt,nt,10,nt,nt
SMILES,SENP8 block-1,SENP6 block,SENP8 block-2,Platelet DG rel,SENP7 block
CN(C)c1ccc(Cc2ccc(N(C)C)cc2)cc1,nt,nt,30*,nt,nt
COc1cc2c(cc1OC)C1=C(C#N)CN(CC(=O)O)CN1CC2,8,-2,-319,52*,9
CCN(C(=O)COC(=O)c1cccnc1SC)C1CCS(=O)(=O)C1 (stereo not given),-4,1,13,0,-6
CCCOc1ccc(N)cc1N,52*,-4,-44,34,39
CCc1nc2ccc(C(=O)Nc3ccc4c(c3)OCO4)cc2nc1CC,51*,13,16,nt,50
CCN(CC)Cc1c(O)ccc2c(=O)c(-c3ccc4c(c3)OCCO4)coc12,-2,-8,-484,12,-1
O=C(Nc1cccc(F)c1)c1ccc2c(c1)OCO2,71*,86*,26,18,90*
CC(=O)Oc1ccc(-c2cc3c(OC(C)=O)cc(OC(C)=O)cc3oc2=O)cc1,-5,17,-1,58*,5
